In all, about 1,300 compounds went through this assay and about 1,200 (92%) were called active. So high a share suggests a set chosen from earlier hits. Some of the results follow. Potency and affinity values are given separately. Inconclusive results are not listed. The rule behind the calls is not given here.
Test: P. falciparum Dd2 growth inhibitors, dose response, SYBR Green, cherry-picked samples (AID 1159567)
Settings: Plasmodium falciparum Dd2 growth, SYBR Green fluorescence; series mostly up to 19.5 µM

outcome, inactive:
O=C(O)C[C@@H]1C[C@@H]2c3cc(NS(=O)(=O)c4ccccc4)ccc3O[C@@H]2[C@H](CO)O1, C[C@@H]1CN([C@@H](C)CO)C(=O)c2cc(NC(=O)C3CC3)ccc2O[C@H]1CN(C)CC1CCCCC1, CCC(=O)N[C@H]1C=C[C@H](CC(=O)NCC2CCCCC2)O[C@@H]1CO, C[C@H]1CN([C@@H](C)CO)C(=O)CCCn2cc(nn2)CO[C@@H]1CN(C)C(=O)Nc1ccc(N2CCCCC2)cc1, C[C@H]1CN([C@@H](C)CO)C(=O)CCCn2nncc2CO[C@H]1CN(C)C(=O)Nc1ccc(N2CCCCC2)cc1, COc1cccc(CNC(=O)[C@H]2[C@H](CO)[C@H]3Cn4c(cccc4=O)[C@@H]2N3C(=O)C2CCCC2)c1, O=C(c1cccnc1)N1CC2(C1)[C@@H](c1ccccc1)[C@@H](CO)N2C(=O)CC1CC1, COc1ccc(CNC(=O)C[C@H]2C=C[C@@H](NS(=O)(=O)c3cccc(OC)c3)[C@@H](CO)O2)cc1, C[C@H](O)C#Cc1cnc2c(c1)C(=O)N([C@@H](C)CO)C[C@@H](C)[C@@H](CN(C)C(=O)Cc1ccncc1)O2, O=C(Nc1ccc(F)cc1)N1C[C@H]2[C@@H](c3ccccc31)[C@@H](CO)N2Cc1cocn1, O=C(Nc1ccccc1F)N1C[C@@H]2[C@H](c3ccccc31)[C@H](CO)N2C(=O)C1CCOCC1, CN(C)CC#Cc1ccc([C@@H]2[C@H](CO)N3C(=O)CN(C(=O)Cc4cccnc4)C[C@@H]23)cc1, COc1ccc(CN(C)C[C@@H]2OCc3cn(nn3)CCCC(=O)N([C@H](C)CO)C[C@H]2C)cc1, C[C@@H]1CN([C@@H](C)CO)C(=O)c2c(c3ccccc3n2C)-c2ccccc2CO[C@H]1CN(C)Cc1ccc(Cl)c(Cl)c1, O=C1CN(Cc2ccc(F)cc2)C[C@@H]2[C@@H](c3ccc(Br)cc3)[C@H](CO)N12, Cc1noc(C)c1NC(=O)Nc1ccc2c(c1)C(=O)N([C@H](C)CO)C[C@@H](C)[C@@H](CN(C)S(C)(=O)=O)O2, COc1ccc2c3c([nH]c2c1)[C@@H](CO)N(C(C)=O)CC31CN(C(=O)CN2CCOCC2)C1, COCC(=O)N1CC2(C1)CN(C(=O)CN1CCOCC1)[C@@H](CO)c1c2c2ccc(OC)cc2n1C, COCC(=O)Nc1ccc2c(c1)OC[C@@H](C)N(C(=O)NC(C)C)C[C@@H](C)[C@@H](OC)CN(C)C2=O, CCCNC(=O)Nc1ccc2c(c1)C(=O)N(C)C[C@H](OC)[C@@H](C)CN(C(=O)C1CCOCC1)[C@@H](C)CO2, COc1ccccc1S(=O)(=O)N(C)C[C@H]1OCc2cn(nn2)CCCC(=O)N([C@@H](C)CO)C[C@@H]1C, CO[C@H]1CN(C)C(=O)c2ccc(NC(=O)CC(F)(F)F)cc2OC[C@@H](C)N(CC2CC2)C[C@H]1C, COc1ccc2c3c(n(C)c2c1)[C@H](CO)N(Cc1cccnc1)CC31CN(C(=O)NC(C)C)C1, N#C[C@@H]1[C@H](c2ccccc2-c2ccccc2F)[C@H](CO)N1C(=O)C1CCOCC1, N#C[C@@H]1[C@@H](c2ccccc2-c2ccccc2F)[C@H](CO)N1C(=O)C1CC1, N#C[C@H]1[C@@H](c2ccccc2-c2ccccc2F)[C@@H](CO)N1C(=O)C1CCOCC1, C[C@@H]1CN([C@H](C)CO)C(=O)c2cc(NC(=O)CCC(F)(F)F)ccc2O[C@H]1CN(C)C(=O)NC1CCCCC1, C[C@H](CO)N1C[C@H](C)[C@@H](CN(C)C(=O)CCCN(C)C)OCc2cnnn2CCCC1=O, O=C(C[C@@H]1C=C[C@@H](NC(=O)C2CCC2)[C@H](CO)O1)NC1CCC1, CN1C(=O)c2cc(NC(=O)c3ccc4c(c3)OCO4)ccc2OC[C@@H]2O[C@@H](CC(=O)O)CC[C@@H]21, CO[C@@H]1CN(C)C(=O)c2cc(NC(C)=O)ccc2OC[C@@H](C)N(C(=O)Cc2cccnc2)C[C@H]1C, COCC#Cc1ccc([C@H]2[C@H](CO)N3C(=O)CN(C(=O)CN4CCOCC4)C[C@@H]23)cc1, CN(C)CC(=O)Nc1ccc2c(c1)[C@@H]1C[C@H](CC(=O)N3CCOCC3)O[C@@H](CO)[C@@H]1O2, C[C@H]1CN([C@@H](C)CO)C(=O)Cc2cc(NC(=O)CCC(F)(F)F)ccc2O[C@H]1CN(C)S(C)(=O)=O, CN(C)C(=O)c1cccc(-c2ccccc2[C@@H]2[C@@H](C#N)N(C(=O)C3CC3)[C@H]2CO)c1, COCC(=O)N1[C@H](C#N)[C@@H](c2ccccc2-c2ccccc2)[C@H]1CO, COCC(=O)N1[C@@H](C#N)[C@H](c2ccccc2-c2ccccc2)[C@@H]1CO, CO[C@H]1CN(C)C(=O)c2ccc(NS(=O)(=O)CC(F)(F)F)cc2OC[C@H](C)N(C)C[C@@H]1C, CO[C@H]1CN(C)C(=O)c2cc(NS(=O)(=O)c3ccccc3C)ccc2OC[C@H](C)N(C)C[C@H]1C, O=C(C[C@H]1C=C[C@H](NC(=O)Cc2ccccn2)[C@H](CO)O1)NCCc1ccccc1, CCC(=O)N1[C@H](CO)[C@H](c2ccccc2)[C@@H]1CN(CC)C(=O)c1cccc(F)c1, CCCNC(=O)Nc1ccc2c(c1)C(=O)N(C)C[C@@H](OC)[C@H](C)CN(C(=O)C1CCOCC1)[C@@H](C)CO2, CCCNC(=O)Nc1ccc2c(c1)C(=O)N(C)C[C@H](OC)[C@@H](C)CN(C(=O)C1CCOCC1)[C@H](C)CO2, COCC(=O)N1[C@H](C#N)[C@@H](c2ccccc2C2=CCCC2)[C@@H]1CO, CO[C@H]1CN(C)C(=O)c2cc(NC(C)=O)ccc2OC[C@H](C)N(Cc2ccncc2)C[C@@H]1C, CO[C@H]1CN(C)C(=O)c2cc(NC(C)=O)ccc2OC[C@H](C)N(Cc2ccncc2)C[C@H]1C
